Measured values: PubChem BioAssay (Tox21)
Activity calls are given as the source filed them. Calls come from the whole dose curve; as a rule, active = well fitted activation curve with a large enough effect in the repeat runs; inconclusive = weak or mixed curves; inactive = flat fitted curve, though single readings scatter.

Assay: A CellTox Green Cytotoxicity Assay to monitor cytotoxicity in HEK293 cells - 0 hour (AID 1224869); note: nearly all actives have a fitted effect of over 50% in size
Conditions: CellTox Green fluorescence; series mostly up to 76.8 µM; cytotoxicity: at the top concentration
Text: National Center for Advancing Translational Sciences [NCATS]
NIH Chemical Genomics Center [NCGC]
U.S. Environmental Protection Agency [EPA]
National Institutes of Environmental Health Sciences [NIEHS]
National Toxicology Program [NTP]
Cell-based models are critical for drug discovery. Determining the natural cytotoxic effects resulting from test compounds is an essential research activity. A CellTox Green Cytotoxicity Assay to monitor cytotoxicity in real time of continues cell culture during 40 hours of the compound treatment was used to screen Tox21 10K library compounds in Hek293 cells. CellTox Green Cytotoxicity Assay is a nonlytic, homogeneous, biofluorescent method to measure cytotoxicity in cell culture after experimental manipulation. The assay system uses a proprietary asymmetric cyanine dye that is excluded from viable cells but preferentially stains the dead cell's DNA. […] Viable cells produce no appreciable increases in fluorescence. Therefore, the fluorescence signal produced by the binding interaction with dead cell DNA is proportional to cytotoxicity.
The mixture of Hek293 cell suspension and reagents were dispensed at 600cells/6 ul/well in 1536-well tissue culture treated black solid bottom plates using a Multidrop dispenser. After the assay plates were incubated at a 37 C/5% CO2 incubator for 5 hours, 23 nL of compounds dissolved in DMSO, positive and negative controls was transferred to the assay plate by a pintool work station. The plates were incubated at 37 C for 40 hours. The fluorescence intensity were measured at 0h, 8h, 16h, 24h, 32h and 40h time points using ViewLux plate reader during compound treatment.
% is set by controls: 0 for no effect and ±100 for the full control effect.

Row | SMILES | cytotoxicity
1 | CCC1(c2ccccc2)C(=O)N=C(O)NC1=O (stereo not given) | 0.162% (inactive)
2 | C[C@]12CC[C@H]3[C@@H](CCC4=CC(=O)CC[C@@]43C)[C@@H]1CC[C@@H]2C(=O)O | 0.473% [at 35.3 µM] (inactive)
3 | CN1CCC(N(Cc2ccccc2)c2ccccc2)CC1 | 0.242% [at 35.3 µM] (inactive)
4 | O=C(CCCN1CCC(n2c(=O)[nH]c3ccccc32)CC1)c1ccc(F)cc1 | 0.869% [at 35.3 µM] (inactive)
5 | CCOC(=O)/C=C(C)/C=C/C[C@@H](C)CCCC(C)C | -2.86% (inactive)
6 | CNCC(=O)c1ccc(O)c(O)c1 | 6.48% [at 35.3 µM] (inactive)
7 | CC1(C)C(=O)NC(=O)NC1=O | 22.8% (inactive)
8 | CNC(=O)Oc1ccc(N(C)C)c(C)c1 | 3.64% (inactive)
9 | COP(=S)(OC)Oc1c(Cl)cc(C)cc1Cl | -0.441% (inactive)
10 | CC(CC(C#N)(c1ccccc1)c1ccccc1)N(C)C (stereo not given) | 1.98% (inactive)
11 | CC1CN1P(=O)(N1CC1C)N1CC1C (stereo not given) | 5.18% (inactive)
12 | N#CCNCC#N | -3.55% (inactive)
13 | COC(=O)C(C)Oc1ccc(Oc2ccc(Cl)cc2Cl)cc1 (stereo not given) | -6.4% (inactive)
14 | CCCCOC(=O)[C@@H](C)Oc1ccc(Oc2ccc(C#N)cc2F)cc1 | 1.02% (inactive)
15 | NC1=NC(=O)C(c2ccccc2)O1 (stereo not given) | -0.538% [at 35.3 µM] (inactive)
16 | Cc1ncc(CNC(=O)N(CCCl)N=O)c(N)n1 | -4.75% [at 35.3 µM] (inactive)
17 | Fc1cc(Br)ccc1CBr | -0.132% [at 35.3 µM] (inactive)
18 | O=NN1CCN(N=O)CC1 | 0.59% (inactive)
19 | CCC/C(=N\OCC)C1=C(O)CC(CC(C)SCC)CC1=O (stereo not given) | 6.97% (inactive)
20 | COP(=S)(OC)Oc1ccc(S(N)(=O)=O)cc1 | 8.82% [at 35.3 µM] (inactive)

Row | SMILES | cytotoxicity
21 | CC1=C(C(=O)Nc2ccccc2)S(=O)(=O)CCO1 | -4.18% (inactive)
22 | c1cc[c]([Hg][c]2ccccc2)cc1 | -0.673% (inactive)
23 | C=CC1CC=CCC1 (stereo not given) | -5.09% (inactive)
24 | N#CC(O)c1ccccc1 (stereo not given) | 1.55% (inactive)
25 | CN/C(=N\[N+](=O)[O-])NCC1CCOC1 (stereo not given) | -0.0007% (inactive)
26 | CS(=O)(=O)c1cc(C(F)(F)F)ccc1C(=O)c1cnoc1C1CC1 | -0.187% (inactive)
27 | CCC(Cl)[N+](=O)[O-] (stereo not given) | 0.583% (inactive)
28 | CCCSP(=O)(OCC)Oc1ccc(Br)cc1Cl (stereo not given) | 1.37% [at 35.3 µM] (inactive)
29 | CCS(=O)(=O)CCSP(=O)(OC)OC | 0.973% (inactive)
30 | O=C(O)c1ccc2[nH]cc(CCCCN3CC=C(c4ccccc4)CC3)c2c1 | 0.842% [at 35.3 µM] (inactive)
31 | CC(C)NCC(O)c1ccc(N)c(C#N)c1 (stereo not given) | 1.17% [at 35.3 µM] (inactive)
32 | CC(C)(C)C(=O)C(Oc1ccc(Cl)cc1)n1cncn1 (stereo not given) | -1.91% (inactive)
33 | CC(C(=O)c1ccccc1)N(C)C (stereo not given) | 6.83% [at 35.3 µM] (inactive)
34 | O=CNC(N1CCN(C(NC=O)C(Cl)(Cl)Cl)CC1)C(Cl)(Cl)Cl (stereo not given) | -3.17% (inactive)
35 | C[C@@H]1CN(C2CCC(C#N)(c3ccc(F)cc3)CC2)CC[C@]1(C(=O)O)c1ccccc1 (stereo not given in full) | 1.18% [at 35.3 µM] (inactive)
36 | COC(=O)c1c(C(F)F)nc(C(F)(F)F)c(C2=NCCS2)c1CC(C)C | 0.605% (inactive)
37 | CC1(C)COP(Oc2ccccc2)OC1 | -7.04% (inactive)
38 | [As]#[In] | -4.12% (inactive)
39 | CCC(=O)c1ccccc1 | 2.24% (inactive)
40 | OCCSCSCCO | 5.21% (inactive)
